This is an account of results in PubChem BioAssay (EPA / NIEHS).

For orientation: AC50 means the concentration giving half of the maximal activity seen.

The test system of assay [1] is SRY-box transcription factor 2 (SOX2) Protein Expression, Deisenroth Lab, SOX2 (gene 6657). Kind of assay: CCTE_Deisenroth_DEVTOX-GLR_Endo_SOX2: CCTE's DevTox GLR-Endo Assay Evaluation of SRY-box transcription factor 2 (SOX2) Protein Expression, Deisenroth Lab (AID 2284412; active = hit-call score of the fitted dose curve at least 0.9, where 1 is the maximum). Put shortly:
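Endpoint is percent SOX2-positive cells (SOX2+ count/total cells) minus 0.2% DMSO control, from high-content imaging of fixed, nuclear-stained RUES2-GLR cells. Dosing twice at 24 h intervals over 48 h differentiation, 1 nM–200 uM in 10 points.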

For assay [2], the system named is SRY-box transcription factor 17 (SOX17) Protein Expression, Deisenroth Lab, SOX17 (gene 64321). Kind of assay: CCTE_Deisenroth_DEVTOX-GLR_Endo_SOX17: CCTE's DevTox GLR-Endo Assay Evaluation of SRY-box transcription factor 17 (SOX17) Protein Expression, Deisenroth Lab (AID 2284413). A digest of the protocol:
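Human RUES2-GLR cells carrying an inducible fluorescent reporter are differentiated in defined media for 48 h and dosed twice, 24 h apart. After fixation and nuclear staining, imaging yields SOX17+ cell percentage relative to 0.2% DMSO-treated differentiated cells.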

The subject of assay [3] is Brachyury (BRA) Protein Expression, TBXT (gene 6862). Kind of assay: CCTE_Deisenroth_DEVTOX-GLR_Endo_BRA: CCTE's DevTox GLR-Endo Assay Evaluation of Brachyury (BRA) Protein Expression, Deisenroth Lab (AID 2284417). A digest of the protocol: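 Endpoint is the fraction of BRA reporter-positive cells over total nuclei, corrected by subtracting the 0.2% DMSO value. Chemicals (1 nM - 200 uM, 10 points) were dosed twice during 48 h differentiation of RUES2-GLR cells, read by imaging.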

A short description of assay [4]: CCTE_Deisenroth_DEVTOX-GLR_Endo_CellCount: Viability Assessment in CCTE's DevTox GLR-Endo Assay, Deisenroth Lab (AID 2284420). Put shortly:
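Human pluripotent RUES2-GLR line; 24 h pre-seed; 48 h endoderm-directed differentiation; 2 doses, q24h; 10 conc., 1 nM - 200 uM; fix + nuclear dye; 5 fields/well imaged; readout = nuclei count, % change vs 0.2% DMSO; n=4.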

The subject of assay [5] is SRY-box transcription factor 17 (SOX17) Protein Expression, Deisenroth Lab, SOX17 (gene 64321). Put plainly: CCTE_Deisenroth_DEVTOX-GLR_Pluri_SOX17: CCTE's DevTox GLR-Pluri Assay Evaluation of SRY-box transcription factor 17 (SOX17) Protein Expression, Deisenroth Lab (AID 2284427; active = hit-call score of the fitted dose curve at least 0.9, where 1 is the maximum). Put shortly:
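Human RUES2-GLR pluripotent line; 24 h seeding, 48 h defined-media differentiation, 2 doses q24h, 10 conc 1 nM - 200 uM. Fix, nuclear stain, image 5 fields/well. Endpoint = %SOX17+ minus 0.2% DMSO; n=4.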

Assay [6] deals with SRY-box transcription factor 2 (SOX2) Protein Expression, Deisenroth Lab, SOX2 (gene 6657). Kind of assay: CCTE_Deisenroth_DEVTOX-GLR_Pluri_SOX2: CCTE's DevTox GLR-Pluri Assay Evaluation of SRY-box transcription factor 2 (SOX2) Protein Expression, Deisenroth Lab (AID 2284428). Put shortly: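 Steps: seed RUES2-GLR cells for 24 h; start 48 h differentiation in defined media; dose test chemicals at 0 and 24 h (1 nM–200 uM); fix, stain nuclei, image; compute SOX2+ percentage against 0.2% DMSO wells.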

For assay [7], the system named is Brachyury (BRA) Protein Expression, Deisenroth Lab, TBXT (gene 6862). Put plainly: CCTE_Deisenroth_DEVTOX-GLR_Pluri_BRA: CCTE's DevTox GLR-Pluri Assay Evaluation of Brachyury (BRA) Protein Expression, Deisenroth Lab (AID 2284429; active = hit-call score of the fitted dose curve at least 0.9, where 1 is the maximum). Put shortly: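 RUES2-GLR reporter line; 48 h mesoderm differentiation; two exposures, 24 h apart; 1 nM - 200 uM, 10 points; nuclear stain, high-content imaging, 5 fields/well; endpoint = %BRA+ cells of total count minus 0.2% DMSO; n=4.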

Assay [8] in a line: CCTE_Deisenroth_DEVTOX-GLR_Pluri_CellCount: Viability Assessment in CCTE's DevTox GLR-Pluri Assay Evaluation of Total Cell Counts, Deisenroth Lab (AID 2284430). A digest of the protocol:
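Cytotoxicity readout: fluorescent nuclei counts by high-content imaging, expressed as percent change relative to 0.2% DMSO. Human RUES2-GLR pluripotent line differentiated 48 h, dosed twice at 24-h intervals across 1 nM - 200 uM (10 points).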

The nature of assay [9]: Tanguay_ZF_120hpf_AXIS: Oregon State University Tanguay Lab 120 Hour Post-fertilization zebrafish Assay for Axial Malformation (AID 2284398). Put shortly:
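Scoring was binary (present or absent) for body-axis defects, judged by brightfield imaging at 120 hpf in surviving larvae. Exposure was static at 28C from 6 hpf in chorion-free 5D wild-type embryos, with 0.64% DMSO vehicle.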

Assay [10] is described as follows: Tanguay_ZF_120hpf_BRN: Oregon State University Tanguay Lab 120 Hour Post-fertilization zebrafish Assay for Brain Region Malformation (AID 2284402). Put shortly: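 Binary brightfield scoring of brain malformation at 120 hpf in 5D wild-type larvae, chorion removed with pronase at 4 hpf. Static exposure began at 6 hpf, 28C, sealed plates, DMSO 0.64% (vol/vol) as vehicle baseline.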

Assay [11] can be described thus: Tanguay_ZF_120hpf_TCHR: Oregon State University Tanguay Lab 120 Hour Post-fertilization zebrafish Assay for Touch Responsive (AID 2284403). A digest of the protocol: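 Binary touch-response calls are made at 120 hpf in 5D wild-type zebrafish larvae. These larvae were dechorionated with pronase and exposed singly from 6 hpf in sealed, dark plates at 28 °C with 0.64% DMSO final; dead embryos are excluded.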

The nature of assay [12]: Tanguay_ZF_120hpf_ANY: Oregon State University Tanguay Lab 120 Hour Post-fertilization zebrafish Assay for Any Mortality and Malformation (AID 2284404). Put shortly: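 Dechorionated Tropical 5D wild-type embryos, one per well from 6 hpf, static exposure in sealed, dark plates at 28C until 120 hpf, 0.64% DMSO final. Brightfield scoring of mortality and malformations as binary presence/absence, pooling 13 morphology endpoints.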

A short description of assay [13]: CCTE_Padilla_ZF_Score.Edema: CCTE's 144 Hour Post-fertilization zebrafish Assay Score for Edema Malformation, Padilla Lab (AID 2284406). Put shortly: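 Edema scored at 6 dpf by two blinded observers under a stereo microscope, in single outbred wild-type larvae exposed from 6-8 hpf in sealed wells (Hanks', 26C, 14:10 h light) and chemical-free after a 5 dpf rinse.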

Assay [14] in a line: CCTE_Padilla_ZF_Score.Spine: CCTE's 144 Hour Post-fertilization zebrafish Assay Score for Spine Malformation, Padilla Lab (AID 2284407). A digest of the protocol:
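Spine malformation scored at 6 dpf by two independent blinded observers under stereomicroscope, after static sealed exposure from 6–8 hpf at 26C in Hanks' solution with rinse on 5 dpf. Positive-direction fit against DMSO control.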

The nature of assay [15]: CCTE_Padilla_ZF_Score.Swim_bladder: CCTE's 144 Hour Post-fertilization zebrafish Assay Score for Swim Bladder Malformation, Padilla Lab (AID 2284408). A digest of the protocol:
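Swim bladder inflation scored at 6 dpf by two blinded observers under a stereo microscope. Exposure ran from 6–8 hpf in sealed wells of 10% Hanks' at 26C, with rinsing at 5 dpf; DMSO served as baseline.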

Assay [16] can be described thus: CCTE_Padilla_ZF_Score.Position: CCTE's 144 Hour Post-fertilization zebrafish Assay Score for Position, Padilla Lab (AID 2284409). A digest of the protocol: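 Wild-type zebrafish embryos (with chorions) exposed singly from 6–8 hpf in sealed wells of Hanks' solution at 26C, rinsed at 5 dpf. At 6 dpf, blinded assessors scored abnormal water-column position by brightfield stereomicroscopy, relative to DMSO.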

Assay [17] is described as follows: CCTE_Padilla_ZF_Score.Living: CCTE's 144 Hour Post-fertilization zebrafish Assay Score for Viability, Padilla Lab (AID 2284410).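 Note: larval death at 6 dpf judged by absent heartbeat or coagulation.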 Put shortly:
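Mortality at 6 dpf, judged as absent heartbeat or coagulation by two blinded observers, after sealed static exposure beginning at 6–8 hpf at 26C. Larvae were rinsed free of chemical at 5 dpf, and activity was fitted relative to DMSO.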

Assay [18] can be described thus: CCTE_Padilla_ZF_Score.Tail: CCTE's 144 Hour Post-fertilization zebrafish Assay Score for Tail Malformation, Padilla Lab (AID 2284414). A digest of the protocol: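 Tail malformations were scored at 6 dpf by two blinded assessors under a stereo microscope. Chorionated embryos had been exposed from 6-8 hpf in sealed wells of 10% Hanks' at 26 C, then rinsed free of chemical at 5 dpf.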

Assay [19] in a line: CCTE_Padilla_ZF_Score.Blood_pooling: CCTE's 144 Hour Post-fertilization zebrafish Assay Score for Blood Pooling, Padilla Lab (AID 2284415). Put shortly:
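Blood pooling was scored at 6 dpf under a stereo microscope by two blinded assessors, fitted upward against DMSO. Single embryos were dosed at 6–8 hpf in 10% Hanks', kept sealed at 26C (14:10 h cycle) and rinsed at 5 dpf.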

Assay [20] is described as follows: CCTE_Padilla_ZF_Score.Any: CCTE's 144 Hour Post-fertilization zebrafish Assay Score for Any Mortality or Malformation, Padilla Lab (AID 2284416). A digest of the protocol:
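Wild-type zebrafish embryos with chorions, one per well in 10% Hanks' from 6–8 hpf, dosed in sealed plates at 26 C, 14:10 h light:dark; rinsed at 5 dpf; blinded scoring at 6 dpf for death or malformation, versus DMSO.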

Structures are written as SMILES. Records with an inconclusive call do not appear. Activity calls are given as the source filed them. Rule for the calls, unless noted: active = hit-call score of the fitted dose curve at least 0.9, where 1 is the maximum; inactive = score below 0.9.

As to `Nc1ccn([C@@H]2O[C@H](CO)[C@@H](O)[C@@H]2O)c(=O)n1`, the AC50 is 4.66 µM (active) in assay [1]; 0.539 µM (active) in [2]; 4.91 µM (active) in [3]; 0.259 µM (active) in [4]; 1.68 µM (active) in assay [5]; 0.244 µM (active) in assay [6]. Besides, the AC50 in assay [7] was 1.74 µM (active); in assay [8] it was 0.234 µM (active).
For the compound `OC(O)(C(F)C(O)(O)C(F)(F)F)C(F)(F)F`, the result in assay [9], in assay [10], in [11], in assay [14], in assay [17] and in [18] was inactive. The AC50 was 40.5 µM (active) in assay [12]; 31.3 µM (active) in assay [13]; 32.1 µM (active) in assay [15]; 76.9 µM (active) in [16]; 36.6 µM (active) in [19]; 16.9 µM (active) in assay [20].
With `O=C(Cl)C(F)(F)C(F)(F)C(F)(F)C(=O)Cl`, the call in assay [9], in [10], in [11], in [13], in assay [14] and in assay [15] was inactive. Further, the result in [16], in assay [17], in assay [18], in assay [19] and in assay [20] was inactive. For the same compound, the AC50 in assay [12] is 57.6 µM (active).
With `FC(F)=C(F)C(F)(F)C(F)(F)C(F)(F)C(F)(F)C(F)(F)C(F)(F)F`, the call in assay [9], in assay [10], in assay [11], in [12], in assay [13] and in assay [14] was inactive. Also, the call in assay [15], in assay [16], in assay [17], in assay [18], in [19] and in assay [20] was inactive.
Consider `NC(=O)N1c2ccccc2C=Cc2ccccc21`, for which the AC50 is 16.7 µM (active) in [1]; 100 µM (active) in [2]; 63.4 µM (active) in assay [4]; 64.8 µM (active) in assay [5]; 23 µM (active) in assay [6]; 47 µM (active) in assay [7]. Further, the result in assay [3] and in [8] was inactive.
`NNC(=O)c1ccncc1`: the outcome in assay [1], in [2], in assay [3], in assay [4], in [5] and in assay [6] was inactive. Further, the result in [7] and in assay [8] was inactive.
For `O=S(=O)(O)CCC(F)(F)C(F)(F)C(F)(F)C(F)(F)C(F)(F)C(F)(F)F`, the outcome in [9], in [10], in assay [11], in assay [12], in assay [13] and in assay [14] was inactive. Moreover, the compound was classed as inactive in assay [15], in assay [16], in assay [17], in assay [18], in assay [19] and in assay [20].
